Here are results for 28 compounds from ChEMBL document CHEMBL2218924, “A broad activity screen in support of a chemogenomic map for kinase signalling research and drug discovery” (Biochem J, 2013).

The structures appear in SMILES notation.

Sequence of Ribosomal protein S6 kinase alpha-5 (Homo sapiens) (O75582 whole entry, looked up): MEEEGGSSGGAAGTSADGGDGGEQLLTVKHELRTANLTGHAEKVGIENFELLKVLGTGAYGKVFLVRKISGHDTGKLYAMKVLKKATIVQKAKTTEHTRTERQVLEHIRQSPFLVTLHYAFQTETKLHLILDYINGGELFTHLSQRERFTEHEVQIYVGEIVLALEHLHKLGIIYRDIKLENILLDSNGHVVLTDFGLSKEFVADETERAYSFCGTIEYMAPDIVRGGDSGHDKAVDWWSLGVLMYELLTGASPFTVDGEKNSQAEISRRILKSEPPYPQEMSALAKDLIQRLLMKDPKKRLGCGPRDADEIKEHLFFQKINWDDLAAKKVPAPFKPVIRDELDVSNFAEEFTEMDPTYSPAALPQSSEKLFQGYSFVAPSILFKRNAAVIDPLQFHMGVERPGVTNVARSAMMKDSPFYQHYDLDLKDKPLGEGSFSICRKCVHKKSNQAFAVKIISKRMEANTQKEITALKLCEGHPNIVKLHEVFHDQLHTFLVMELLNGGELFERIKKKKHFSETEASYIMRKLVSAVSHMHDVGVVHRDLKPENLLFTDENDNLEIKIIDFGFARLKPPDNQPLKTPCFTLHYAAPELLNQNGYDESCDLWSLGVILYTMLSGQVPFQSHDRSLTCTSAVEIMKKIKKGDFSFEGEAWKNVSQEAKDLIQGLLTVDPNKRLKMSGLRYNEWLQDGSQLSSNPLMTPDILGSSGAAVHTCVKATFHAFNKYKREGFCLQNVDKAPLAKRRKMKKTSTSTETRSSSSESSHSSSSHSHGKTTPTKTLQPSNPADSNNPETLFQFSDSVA

The first assay deals with Serine/threonine-protein kinase MRCK beta (Homo sapiens) (UniProt Q9Y5S2). Particulars: at 10 µM.
Sequence of Serine/threonine-protein kinase MRCK beta (Homo sapiens) (Q9Y5S2 whole entry): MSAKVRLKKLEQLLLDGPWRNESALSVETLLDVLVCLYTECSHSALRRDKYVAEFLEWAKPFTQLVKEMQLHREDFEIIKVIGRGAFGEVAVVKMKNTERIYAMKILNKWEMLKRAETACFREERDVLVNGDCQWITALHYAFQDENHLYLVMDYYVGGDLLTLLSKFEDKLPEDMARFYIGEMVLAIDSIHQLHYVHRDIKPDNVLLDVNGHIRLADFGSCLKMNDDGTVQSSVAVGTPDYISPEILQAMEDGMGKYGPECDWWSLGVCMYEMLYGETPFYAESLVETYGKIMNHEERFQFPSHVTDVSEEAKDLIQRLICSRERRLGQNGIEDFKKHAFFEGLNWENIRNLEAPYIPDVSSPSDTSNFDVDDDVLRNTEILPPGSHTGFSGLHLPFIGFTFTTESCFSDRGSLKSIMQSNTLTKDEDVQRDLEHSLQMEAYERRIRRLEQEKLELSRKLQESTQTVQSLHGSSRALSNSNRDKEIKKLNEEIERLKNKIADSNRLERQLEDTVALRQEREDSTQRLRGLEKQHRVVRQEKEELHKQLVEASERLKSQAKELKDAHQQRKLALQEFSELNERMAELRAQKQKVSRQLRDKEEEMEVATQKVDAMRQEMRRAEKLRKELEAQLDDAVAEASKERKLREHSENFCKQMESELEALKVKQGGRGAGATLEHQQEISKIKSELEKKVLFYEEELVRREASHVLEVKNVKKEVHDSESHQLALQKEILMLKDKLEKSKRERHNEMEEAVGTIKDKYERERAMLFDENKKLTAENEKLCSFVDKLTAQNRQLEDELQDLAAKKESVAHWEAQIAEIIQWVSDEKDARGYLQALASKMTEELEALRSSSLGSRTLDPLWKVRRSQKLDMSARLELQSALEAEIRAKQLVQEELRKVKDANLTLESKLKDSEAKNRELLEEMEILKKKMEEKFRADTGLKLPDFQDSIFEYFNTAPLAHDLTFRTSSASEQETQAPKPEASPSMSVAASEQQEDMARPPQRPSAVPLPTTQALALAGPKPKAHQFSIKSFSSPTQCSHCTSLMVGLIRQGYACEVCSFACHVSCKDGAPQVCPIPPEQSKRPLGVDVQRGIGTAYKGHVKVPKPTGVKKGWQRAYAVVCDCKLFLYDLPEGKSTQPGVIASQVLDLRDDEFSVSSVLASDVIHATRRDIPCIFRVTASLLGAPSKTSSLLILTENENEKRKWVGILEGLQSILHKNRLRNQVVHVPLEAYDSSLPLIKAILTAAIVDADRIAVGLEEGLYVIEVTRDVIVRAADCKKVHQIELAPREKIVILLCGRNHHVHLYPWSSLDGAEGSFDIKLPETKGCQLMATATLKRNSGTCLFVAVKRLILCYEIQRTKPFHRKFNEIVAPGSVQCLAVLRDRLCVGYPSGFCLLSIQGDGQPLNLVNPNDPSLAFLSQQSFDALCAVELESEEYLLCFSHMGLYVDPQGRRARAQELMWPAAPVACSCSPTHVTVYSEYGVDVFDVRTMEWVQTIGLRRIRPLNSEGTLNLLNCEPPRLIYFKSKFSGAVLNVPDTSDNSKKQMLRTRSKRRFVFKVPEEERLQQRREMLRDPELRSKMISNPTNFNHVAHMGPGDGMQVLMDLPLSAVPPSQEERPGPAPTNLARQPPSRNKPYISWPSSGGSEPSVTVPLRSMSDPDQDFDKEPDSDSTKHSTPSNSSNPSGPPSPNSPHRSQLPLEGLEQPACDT
As a reminder, the residual activity is the signal under treatment as a percentage of the control signal. With `Cn1c2ccccc2c2c3c(c4c5ccccc5n(CCC#N)c4c21)CNC3=O`, the residual activity is 64%.

With `Nc1ncnc2c1cnn2-c1ccccc1`, the residual activity came out at 83%.

Take `O=C1Cc2c([nH]c3ccc([N+](=O)[O-])cc23)-c2ccccc2N1`: the residual activity was found to be 57%.

With `O=c1cc(N2CCOCC2)oc2c1ccc1ccccc12`, the residual activity worked out at 78%.

For `N#C/C(=C\c1ccc(O)c(O)c1)C(=O)NCc1ccccc1`, the residual activity came to 82%.

Regarding `c1ccc(-c2cnc(Nc3ccc(OCCN4CCCC4)cc3)s2)cc1`, the residual activity was found to be 109%.

Take `Nc1ncnc2c1c(-c1ccc(Oc3ccccc3)cc1)cn2C1CCCC1`: the residual activity turned out to be 69%.

For the compound `O=C(NC(NC(=S)Nc1ccc(F)c([N+](=O)[O-])c1)C(Cl)(Cl)Cl)C(c1ccccc1)c1ccccc1` (stereo not given), the residual activity amounted to 87%.

With `O=C(Nc1nc2ccccc2n1CCN1CCOCC1)c1cccc([N+](=O)[O-])c1`, the residual activity was 83%.

Consider `O=C(O)/C=C/c1cc(Br)c(Br)c(Br)c1Br`, for which the residual activity turned out to be 90%.

Turning to `CC(C)(C)n1nc(Cc2cccc3ccccc23)c2c(N)ncnc21`, the residual activity was 86%.

Take `O=C(CCCc1ccc(-c2ccccc2F)cc1)Nc1ccc(O)cc1`: the residual activity came out at 105%.

As to `CSc1nc(-c2ccc(F)cc2)c(-c2ccnc(NC(C)c3ccccc3)c2)[nH]1` (stereo not given), the residual activity turned out to be 89%.

In the case of `CC(C)[C@H](CO)Nc1nc(Nc2cc(N)cc(Cl)c2)c2ncn(C(C)C)c2n1`, the residual activity was 90%.

Take `O=C1Nc2ccc(Cl)cc2/C1=C/c1cc(Cl)c(O)c(Cl)c1`: the residual activity was found to be 67%.

On to `COc1cc2nccc(Oc3ccc(NC(=S)NC(=O)c4ccccc4C)cc3)c2cc1OC`, for which the residual activity was found to be 67%.

As to `O=C1Cc2c([nH]c3ccc(Br)cc23)-c2ccccc2N1`, the residual activity came out at 52%.

As to `Fc1ccc(-c2nc3n(c2-c2ccncc2)CCS3)cc1`, the residual activity is 98%.

Consider `O=c1cc(N2CCNCC2)oc2c(-c3ccccc3)cccc12`, for which the residual activity is 76%.

As to `O=C1NC(=O)c2c1c1c3ccccc3[nH]c1n1cncc21`, the residual activity came to 79%.

As for `Nc1n[nH]c2nc3ccccc3nc12`, the residual activity worked out at 92%.

Turning to `NC(=O)c1ccc(-c2nc(-c3ccc4c(c3)OCCO4)c(-c3ccccn3)[nH]2)cc1`, the residual activity was 92%.

In the case of `NC(=O)Nc1sc(-c2ccc(F)cc2)cc1C(N)=O`, the residual activity worked out at 50%.

For the compound `O=C(c1ccccc1)c1ccc(N2CCOCC2)cc1O`, the residual activity stood at 82%.

The next assay addresses Ribosomal protein S6 kinase alpha-5 (Homo sapiens) (UniProt O75582). The note with it: at 1 µM.
Consider `Cn1c2ccccc2c2c3c(c4c5ccccc5n(CCC#N)c4c21)CNC3=O`, for which the residual activity turned out to be 3%.

As for `COc1ccc(COc2ccc(Cc3cnc(N)nc3N)cc2OC)cc1`, the residual activity was found to be 131%.

On to `O=C1Cc2c([nH]c3ccc([N+](=O)[O-])cc23)-c2ccccc2N1`, for which the residual activity worked out at 108%.

On to `O=c1cc(N2CCOCC2)oc2c1ccc1ccccc12`, for which the residual activity worked out at 125%.

Turning to `c1ccc(-c2cnc(Nc3ccc(OCCN4CCCC4)cc3)s2)cc1`, the residual activity was determined as 128%.

Regarding `Nc1ncnc2c1c(-c1ccc(Oc3ccccc3)cc1)cn2C1CCCC1`, the residual activity worked out at 126%.

With `O=C(Nc1nc2ccccc2n1CCN1CCOCC1)c1cccc([N+](=O)[O-])c1`, the residual activity turned out to be 124%.

As for `NCCNc1ncc(C(N)=O)c(Nc2cccc(C(F)(F)F)c2)n1`, the residual activity worked out at 112%.

Turning to `CC(C)(C)n1nc(Cc2cccc3ccccc23)c2c(N)ncnc21`, the residual activity is 120%.

As for `O=C(CCCc1ccc(-c2ccccc2F)cc1)Nc1ccc(O)cc1`, the residual activity was determined as 110%.

`CCN(CC)CCNC(=O)c1c(C)[nH]c(/C=C2\C(=O)Nc3ccc(Cl)cc32)c1C`: the residual activity was determined as 80%.

For the compound `CC(C)[C@H](CO)Nc1nc(Nc2cc(N)cc(Cl)c2)c2ncn(C(C)C)c2n1`, the residual activity came out at 118%.

Turning to `COc1cc2nccc(Oc3ccc(NC(=S)NC(=O)c4ccccc4C)cc3)c2cc1OC`, the residual activity turned out to be 137%.

`N#C/C(=C1/Nc2ccccc2S1)c1ccnc(NCCc2cccnc2)n1`: the residual activity was determined as 112%.

Turning to `O=C1NC(=O)c2c1c1c3ccccc3[nH]c1n1cncc21`, the residual activity was found to be 63%.

As for `NC(=O)c1ccc(-c2nc(-c3ccc4c(c3)OCCO4)c(-c3ccccn3)[nH]2)cc1`, the residual activity was determined as 120%.
